Experiment [1] has as its target T1, Hexokinase-4 (Homo sapiens) + Glucokinase regulatory protein (Homo sapiens) (UniProt P35557+Q14397). In words: qHTS assay for inhibitors of recombinant human GCK-GKRP interaction: Diaphorase-coupled assay (AID 743205). In outline:
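Signal derives from resorufin generated by diaphorase, linked to GCK turnover of glucose (5 mM) and ATP (0.4 mM). Enzyme complex was added after a 20-minute compound preincubation and monitored for 30 minutes.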

Experiment [2] has as its target T1, Hexokinase-4 (Homo sapiens) + Glucokinase regulatory protein (Homo sapiens). In words: qHTS assay for inhibitors of recombinant human GCK-GKRP interaction: ADP-Glo assay (AID 743206).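 Also: plate controls were DMSO plus enzyme for no effect and no enzyme for full effect.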 In a few lines: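 Pin-transferred compounds meet a 15 nM GST-GCK/15 nM FLAG-GKRP/2 uM S6P mix (dispense concentrations). ATP is then added to 0.4 mM final with 5 mM glucose, and the reaction runs 60 min at room temperature. ADP is quantified luminescently.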
A general note: qHTS replaces the single test concentration by a dilution series.

The target is the same in experiment [3]. In words: qHTS assay for inhibitors of recombinant human GCK-GKRP interaction: HTRF assay (AID 743207).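 Also: 0% = DMSO with GCK present and -100% = DMSO wells lacking GCK.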 In a few lines: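 Titration screening format: recombinant GST-GCK and FLAG-GKRP at 5 nM, S6P at 2 uM, labelled anti-tag antibodies, 60 min at RT, dual-wavelength HTRF readout.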
The nature of experiment [4]: qHTS assay for measurement of the activity of small molecule inhibitors on Zika virus induced Caspase-3 activity in human iPSC derived neural progenitor cells (hNPCs) (AID 1224857). Also: % of control where 0% means no effect; nearly all actives have a fitted effect of over 65% in size. In outline: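 Caspase-3/7 induction by a 6-hour ZIKV infection was quantified with a luminescent Caspase-Glo 3/7 reagent incubated 30 minutes at room temperature. Compounds were preincubated with hNPCs for 1 hour; inhibition was calculated against uninfected and infected control wells.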

A short description of experiment [5]: qHTS assay for measurement of the activity of small molecule inhibitors on Zika virus induced Caspase-3 activity in human astrocytoma cells (AID 1224859).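 Also: plate controls were ZIKV-infected untreated cells for no effect and uninfected cells for full effect.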 In a few lines: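 In SNB-19 cells plated at 250 cells/well and grown 16-20 h, compounds were applied 1 h before ZIKV (2 FFU/cell). Six hours later caspase-3/7 luminescence was recorded.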
Experiment [6] has as its target Atrial natriuretic peptide receptor 1 (Homo sapiens) (UniProt P16066). In words: Natriuretic polypeptide receptor (hNpr1) antagonism - Pilot screen (AID 1347049; calls by dose curve;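 also: agonist-evoked cGMP luminescence read 20 min after hNppA addition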; also: potency is read from the fitted curve at half-maximal effect; as to activity change, negative = inhibition: % is scaled to controls: 0 for no effect and ±100 for the full control effect). In a few lines:
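cGMP-sensor HEK293/hNpr1 cells, 1500/well, plated overnight at 37C. 2% GloSensor reagent, 2 h RT. Compound (23 nL pin transfer) 30 min RT, baseline luminescence pre-read. 0.1 nM hNppA, 20 min RT, post-read.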

Experiment [7] can be described thus: qHTS Assay for Identifying Gametocytocidal Compounds (AID 743244).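 Also: % is scaled to controls: 0 for no effect and ±100 for the full control effect; actives lower the fluorescent signal which means gametocytes are killed.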 As to conditions: P. falciparum 3D7 stage III-V gametocytes, alamarBlue, 72 h; max response: stronger effect = lower value. In a few lines:
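Late gametocytes (III–V), P. falciparum 3D7; 72 h drug, then 24 h alamarBlue; resazurin reduction read by fluorescence.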

Experiment [8] is described as follows: Natriuretic polypeptide receptor (hNpr1) antagonism - Pilot counterscreen GloSensor control cell line (AID 1347045; calls by dose curve; also: potency is read from the fitted curve at half-maximal effect; as to activity change, negative = inhibition: % is scaled to controls: 0 for no effect and ±100 for the full control effect). In outline:
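The SNP-driven cGMP luminescence signal (50 uM, 20 min, room temperature) was measured in GloSensor HEK293 control cells. Compounds were tested as a LOPAC titration series and preincubated for 30-50 min.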
On the technique in general: A counterscreen serves to expose hits that act by an unwanted route or on another target.

The target in experiment [9] is Atrial natriuretic peptide receptor 2 (Homo sapiens) (UniProt P20594). In words: Natriuretic polypeptide receptor (hNpr2) antagonism - Pilot subtype selectivity assay (AID 1347050; calls by dose curve; also: % is scaled to controls: 0 for no effect and ±100 for the full control effect). In outline:
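Luminescence from a genetically encoded cGMP luciferase biosensor in hNpr2-expressing HEK293 cells is read before and 20 min after adding 1 nM hNppC. Test compounds, in interplate 1:5 titrations, are added 30-50 min ahead of the agonist.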

The nature of experiment [10]: qHTS profiling of the MIPE4 collection as inhibitors of Plasmodium falciparum (3D7) proliferation (AID 743344; call rule not given here;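 also: scaled between DMSO vehicle wells and 0.29 µM artemisinin as full inhibition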). Particulars: P. falciparum 3D7 in erythrocytes, SYBR Green DNA fluorescence, 72 h; at 28.5 µM (top of the series). In outline: (§1)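 Parasite DNA was quantified by SYBR Green I fluorescence (ex 485, em 535 nm) after overnight lysis in saponin/Triton buffer at room temperature. Cultures at 0.3% parasitemia and 2.5% hematocrit were first exposed to compound for 72 h at 37 C; signals were normalised to artemisinin (0.29 uM) and vehicle wells.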

A short description of experiment [11]: qHTS profiling of the MIPE4 collection as inhibitors of Plasmodium falciparum (DD2) proliferation (AID 743345; call rule not given here). As to conditions: P. falciparum Dd2 in erythrocytes, SYBR Green DNA, 72 h; at 28.5 µM (top of the series). In a few lines:
as §1

Experiment [12] is described as follows: qHTS profiling of the MIPE4 collection as inhibitors of Plasmodium falciparum (DD2) proliferation (Rep 2) (AID 743346; call rule not given here). Particulars: P. falciparum Dd2 in erythrocytes, SYBR Green DNA, 72 h; at 28.5 µM (top of the series). In outline:
as §1

The nature of experiment [13]: qHTS profiling of the MIPE4 collection as inhibitors of Plasmodium falciparum (HB3) proliferation (AID 743347; call rule not given here;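 also: plate controls were DMSO vehicle wells for no effect and artemisinin wells for full effect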). Particulars: P. falciparum HB3 in erythrocytes, SYBR Green DNA, 72 h; at 28.5 µM (top of the series). In a few lines:
as §1

Records with an inconclusive call do not appear. Active and inactive are the calls of the source. Unless noted, calls follow the shape of the dose curve; as a rule, active = well fitted curve in the direction sought with a large enough effect; inconclusive = small, poorly fitted or top-dose-only effect, or another doubt; inactive = no such curve, though single readings can be large; an effect the other way counts as inactive or inconclusive.

T1 sequence (P35557 whole entry, looked up): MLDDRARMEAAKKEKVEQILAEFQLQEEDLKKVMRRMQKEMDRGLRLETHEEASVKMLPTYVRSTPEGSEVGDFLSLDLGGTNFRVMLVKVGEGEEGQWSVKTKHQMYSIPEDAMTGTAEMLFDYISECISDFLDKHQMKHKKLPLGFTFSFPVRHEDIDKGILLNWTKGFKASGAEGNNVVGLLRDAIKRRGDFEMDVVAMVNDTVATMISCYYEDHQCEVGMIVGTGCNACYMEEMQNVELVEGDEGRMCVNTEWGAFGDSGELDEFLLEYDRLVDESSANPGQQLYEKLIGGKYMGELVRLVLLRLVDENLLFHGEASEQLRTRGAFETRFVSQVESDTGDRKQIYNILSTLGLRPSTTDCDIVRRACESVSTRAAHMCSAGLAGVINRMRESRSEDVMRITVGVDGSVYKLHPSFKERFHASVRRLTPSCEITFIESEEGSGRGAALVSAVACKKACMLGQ
T1 sequence (Q14397 whole entry, looked up): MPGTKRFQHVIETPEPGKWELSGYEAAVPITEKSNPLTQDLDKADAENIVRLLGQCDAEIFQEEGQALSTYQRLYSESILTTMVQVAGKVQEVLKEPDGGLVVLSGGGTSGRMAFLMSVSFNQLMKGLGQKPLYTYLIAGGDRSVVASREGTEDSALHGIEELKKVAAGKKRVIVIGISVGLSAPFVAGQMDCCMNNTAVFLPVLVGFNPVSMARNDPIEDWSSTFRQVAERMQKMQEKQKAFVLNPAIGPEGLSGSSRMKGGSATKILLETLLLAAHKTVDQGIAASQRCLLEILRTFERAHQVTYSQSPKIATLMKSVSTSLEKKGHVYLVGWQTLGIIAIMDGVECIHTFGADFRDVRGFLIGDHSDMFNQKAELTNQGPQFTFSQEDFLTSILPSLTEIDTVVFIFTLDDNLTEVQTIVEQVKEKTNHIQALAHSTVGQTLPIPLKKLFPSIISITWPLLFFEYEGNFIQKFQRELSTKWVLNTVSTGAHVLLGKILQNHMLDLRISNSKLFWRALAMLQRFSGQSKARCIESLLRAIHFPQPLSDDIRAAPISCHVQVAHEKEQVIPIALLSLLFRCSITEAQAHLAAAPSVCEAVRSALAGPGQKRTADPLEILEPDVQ
Atrial natriuretic peptide receptor 2 (Homo sapiens), sequence (P20594 whole entry, looked up): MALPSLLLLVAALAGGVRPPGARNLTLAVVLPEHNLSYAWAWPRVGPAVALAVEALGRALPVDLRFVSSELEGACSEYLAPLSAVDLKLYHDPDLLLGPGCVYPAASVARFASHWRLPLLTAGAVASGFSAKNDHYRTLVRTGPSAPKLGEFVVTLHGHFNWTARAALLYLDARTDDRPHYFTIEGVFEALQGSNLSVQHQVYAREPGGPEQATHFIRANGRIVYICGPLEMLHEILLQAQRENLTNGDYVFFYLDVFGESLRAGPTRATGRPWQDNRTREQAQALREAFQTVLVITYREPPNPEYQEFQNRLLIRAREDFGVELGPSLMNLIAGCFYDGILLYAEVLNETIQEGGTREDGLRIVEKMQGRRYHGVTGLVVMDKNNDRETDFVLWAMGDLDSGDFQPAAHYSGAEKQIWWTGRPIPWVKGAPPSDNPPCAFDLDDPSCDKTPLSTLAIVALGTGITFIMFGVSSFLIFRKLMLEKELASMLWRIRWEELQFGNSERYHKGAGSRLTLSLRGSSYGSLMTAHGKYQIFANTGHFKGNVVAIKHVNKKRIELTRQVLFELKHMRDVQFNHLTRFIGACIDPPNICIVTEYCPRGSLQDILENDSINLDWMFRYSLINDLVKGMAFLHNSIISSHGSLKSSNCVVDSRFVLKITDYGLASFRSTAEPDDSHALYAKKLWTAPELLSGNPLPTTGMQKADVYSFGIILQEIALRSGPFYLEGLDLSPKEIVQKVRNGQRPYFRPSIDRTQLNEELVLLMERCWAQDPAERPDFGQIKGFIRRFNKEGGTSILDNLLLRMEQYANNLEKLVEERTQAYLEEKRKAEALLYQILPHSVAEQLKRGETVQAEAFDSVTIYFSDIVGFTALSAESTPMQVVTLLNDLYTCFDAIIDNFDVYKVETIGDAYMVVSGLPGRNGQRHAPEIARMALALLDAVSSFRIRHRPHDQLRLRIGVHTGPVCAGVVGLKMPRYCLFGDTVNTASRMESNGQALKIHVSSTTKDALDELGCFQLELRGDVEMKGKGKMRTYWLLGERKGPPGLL
Atrial natriuretic peptide receptor 1 (Homo sapiens), sequence (P16066 whole entry, looked up): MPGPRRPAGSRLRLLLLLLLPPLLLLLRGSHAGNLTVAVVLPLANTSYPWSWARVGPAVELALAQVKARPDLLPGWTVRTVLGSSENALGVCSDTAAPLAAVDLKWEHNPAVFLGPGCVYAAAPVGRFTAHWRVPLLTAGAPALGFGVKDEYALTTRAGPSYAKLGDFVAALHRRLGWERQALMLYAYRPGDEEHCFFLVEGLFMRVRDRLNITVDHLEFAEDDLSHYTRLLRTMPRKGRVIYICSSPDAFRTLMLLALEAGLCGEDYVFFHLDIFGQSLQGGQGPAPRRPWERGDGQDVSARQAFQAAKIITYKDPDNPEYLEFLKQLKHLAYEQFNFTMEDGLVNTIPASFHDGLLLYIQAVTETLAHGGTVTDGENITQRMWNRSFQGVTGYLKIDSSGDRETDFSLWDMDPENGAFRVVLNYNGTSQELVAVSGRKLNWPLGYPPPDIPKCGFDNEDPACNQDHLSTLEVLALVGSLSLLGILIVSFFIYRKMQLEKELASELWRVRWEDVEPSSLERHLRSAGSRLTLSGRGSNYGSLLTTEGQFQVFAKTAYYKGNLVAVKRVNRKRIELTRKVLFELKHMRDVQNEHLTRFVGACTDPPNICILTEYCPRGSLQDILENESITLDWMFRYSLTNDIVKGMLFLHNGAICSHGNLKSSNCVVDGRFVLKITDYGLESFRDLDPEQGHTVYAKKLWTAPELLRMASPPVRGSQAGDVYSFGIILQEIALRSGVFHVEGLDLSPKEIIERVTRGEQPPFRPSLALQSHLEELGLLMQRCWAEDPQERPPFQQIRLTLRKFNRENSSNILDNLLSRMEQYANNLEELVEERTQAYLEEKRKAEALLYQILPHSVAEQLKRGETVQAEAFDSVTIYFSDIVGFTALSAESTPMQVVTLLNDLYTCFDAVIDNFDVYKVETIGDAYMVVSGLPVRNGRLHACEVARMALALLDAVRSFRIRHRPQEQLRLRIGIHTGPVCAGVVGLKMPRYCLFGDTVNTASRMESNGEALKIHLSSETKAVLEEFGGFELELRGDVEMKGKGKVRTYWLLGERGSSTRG

As for `O=C(O)c1cc(=O)cc(C(=O)O)[nH]1`, the Potency result in experiment [1], in experiment [2], in experiment [3], in experiment [4], in experiment [5] and in [6] was “inactive” throughout.
In the case of `Cn1c(=O)[nH]c2ncn(C)c2c1=O`, the Potency entry in experiment [1], in experiment [2], in experiment [3], in experiment [4], in experiment [8] and in experiment [6] was “inactive” throughout. Besides, the Potency entry in [9] is “inactive”. Moreover, the max response in experiment [7] was 2.01% (inactive).
Turning to `CC[N+](CC)(CC)CC(=O)Nc1c(C)cccc1C`, the Potency result in [1], in experiment [2], in [3], in experiment [4], in experiment [8] and in experiment [6] was “inactive” in each case. The Potency entry in experiment [9] is “inactive”.
As to `O=C(c1ccc2c(c1)OCCO2)N1CCCCC1`, the Potency entry in experiment [1], in [2], in experiment [3], in [4], in experiment [6] and in [9] was “inactive” in each case.
With `N[C@@H](CS(=O)O)C(=O)O`, the Potency entry in experiment [1], in experiment [2], in [3], in experiment [4], in experiment [8] and in [6] was “inactive” in each case. Further, the max response in experiment [7] was 27.3% (inactive).
As for `Cc1cc2c(cc1Cl)N(C(=O)Nc1ccnc3ccccc13)CC2`, the Potency result in experiment [1], in experiment [2], in experiment [3], in experiment [4], in experiment [8] and in experiment [6] was “inactive” each time. Also, the Potency result in experiment [9] is “inactive”. The max response in experiment [7] is 6.93% (inactive).
With `NC1CCN(O)C1=O` (stereo not drawn), the Potency result in experiment [1], in [2], in experiment [3], in [4], in [8] and in experiment [6] was “inactive” each time. Also, in [9], the Potency entry was “inactive”. Further, the max response in [7] was 19.4% (inactive).
For the compound `Nc1ccc(N2C(=O)c3ccccc3C2=O)c(Cl)c1`, the Potency entry in experiment [1], in experiment [2], in experiment [3], in [4], in experiment [8] and in [6] was “inactive” each time. The Potency entry in experiment [9] is “inactive”. Also, in experiment [7], the max response is 6.35% (inactive).
Take `CC(C)NC[C@H](O)COc1cccc2ccccc12`: the Potency entry in experiment [1], in experiment [2], in experiment [3], in experiment [4], in experiment [8] and in experiment [6] was “inactive” throughout. The Potency result in experiment [9] is “inactive”.
In the case of `COc1ccccc1N1CCN(CCCNc2c(C)c(=O)n(C)c(=O)n2C)CC1`, the Potency result in experiment [1], in [2], in [3], in experiment [4], in experiment [8] and in experiment [6] was “inactive” each time. For the same compound, the max response in [7] was -1.96% (inactive).
Take `N[C@H](C(=O)O)[C@H](Cc1ccccc1)C(=O)O`: the Potency entry in experiment [1], in experiment [2], in [3], in experiment [4], in experiment [8] and in [6] was “inactive” throughout. Besides, in [9], the activity change, negative = inhibition is -2% [at 1.53 µM] (inactive).
`O=c1[nH]c(=S)[nH]c(-c2ccccc2)c1Cc1c(O)ccc2ccccc12`: the Potency entry in experiment [1], in experiment [2], in experiment [3], in experiment [4], in [8] and in [6] was “inactive” throughout. The Potency entry in experiment [9] was “inactive”. The max response in experiment [7] was 1.54% (inactive).
Take `C[C@]12C=CC(=O)C=C1CC[C@@H]1C2=CC[C@]2(C)[C@@H](C(=O)CN3CCN(c4cc(N5CCCC5)nc(N5CCCC5)n4)CC3)CC[C@@H]12`: the Potency entry in experiment [1], in experiment [2], in experiment [3], in experiment [4], in [6] and in [9] was “inactive” in each case.
As to `Cn1cc(C(=O)OCC2CCN(CCNS(C)(=O)=O)CC2)c2ccccc21`, the Potency entry in experiment [1], in [2], in [3], in [4], in experiment [6] and in [9] was “inactive” in each case. Further, the max response in experiment [7] was 28.9% (inactive).
For the compound `Cn1c(=O)c2[nH]c(C3CCCC3)nc2n(C)c1=O`, the Potency result in experiment [1], in experiment [2], in experiment [3], in [4], in experiment [8] and in experiment [6] was “inactive” each time. The Potency entry in experiment [9] was “inactive”. In addition, the max response in [7] was 9.69% (inactive).
For `Cc1ccc([N+](=O)[O-])cc1S(=O)(=O)N(C)C`, the Potency entry in [1], in experiment [2], in experiment [4], in [8], in experiment [6] and in [9] was “inactive” throughout. Besides, the max response in [7] is 4.81% (inactive).
Turning to `Brc1c(Br)c(Br)c2[nH]cnc2c1Br`, the Potency result in experiment [1], in [2], in experiment [3], in experiment [4], in experiment [8] and in experiment [6] was “inactive” in each case. Besides, the max response in experiment [7] is 7.09% (inactive).
Take `NC1CONC1=O` (stereo not drawn): the Potency entry in experiment [1], in experiment [2], in experiment [3], in experiment [4], in experiment [8] and in experiment [6] was “inactive” each time. Further, in [9], the Potency result is “inactive”. Besides, the parasite growth, % of DMSO control in [10] was 94.2%. Also, the parasite growth remaining, % of DMSO control (lower = more inhibition) in experiment [11] amounted to 99.7%. The compound also came in with a parasite growth, % of control (lower = inhibition) in experiment [12] of 78.4%. Besides, in experiment [13], the growth, % of control was 106%.
Turning to `Cc1nc2n(c(=O)c1CCN1CCC(c3noc4cc(F)ccc34)CC1)CCCC2O` (stereo not drawn), the Potency entry in [1], in experiment [2], in [3], in experiment [4], in experiment [8] and in experiment [6] was “inactive” throughout. Also, in experiment [9], the Potency result was “inactive”. In addition, the max response in [7] is 7.08% (inactive).
With `O=c1ccc2c(OCCCCc3ccccc3)c3ccoc3cc2o1`, the Potency entry in experiment [1], in experiment [2], in [3], in experiment [4], in experiment [8] and in experiment [6] was “inactive” in each case.
Regarding `COc1cc(/C=C(\C#N)C(=O)Nc2nnc(C(F)(F)F)s2)ccc1OCc1ccc(C(F)(F)F)cc1C(F)(F)F`, the Potency entry in experiment [1], in experiment [2], in experiment [3] and in experiment [4] was “inactive” in each case. In addition, the Potency is 14.7 µM (active) in experiment [8] and 23.9 µM (active) in experiment [6].
For `COCc1nc2c([nH]1)c(=O)n(C)c(=O)n2CC(C)C`, the Potency entry in [1], in [2], in experiment [3], in experiment [4], in experiment [8] and in experiment [6] was “inactive” in each case.
As to `Cc1cccc(C(=O)NCN2CCN(c3ccccc3C#N)CC2)c1`, the Potency entry in experiment [1], in [2], in experiment [3], in [4], in [8] and in experiment [6] was “inactive” in each case. The Potency result in experiment [9] was “inactive”. Moreover, in [7], the max response was 20.6% (inactive).
For `Cn1ccnc1`, the Potency entry in experiment [1], in experiment [2], in experiment [3], in [4], in experiment [8] and in [6] was “inactive” each time. For the same compound, in experiment [9], the Potency entry is “inactive”. Also, in [7], the max response was 14.7% (inactive).
Consider `O=c1onc2n1-c1cc(Br)ccc1OC2`, for which the Potency entry in experiment [1], in experiment [2], in [3], in [4], in experiment [6] and in experiment [9] was “inactive” in each case. Besides, in experiment [7], the max response was 20.4% (inactive). Also, the Potency in [8] was 0.131 µM (active).

The values above are taken from PubChem BioAssay (NCATS).
